The values below come from PubChem BioAssay.

Active and inactive are the calls of the source.

The target in test [1] is Albumin (Bos taurus) (UniProt P02769). The test is described as follows: bovine serum albumin binders on microarray, profiling panel, artefact control for SMM control protein annotation, biochemical, small-molecule microarray, Alexa647 label, 635/667 nm fluorescence (AID 1118).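 Further: score merges 667 nm emission intensity and signal-to-noise per printed compound spot.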 The note with it: BSA-A647 binding, fluorescence 635 nm, higher = more signal.
Chain of Albumin (Bos taurus) (P02769 whole entry, looked up): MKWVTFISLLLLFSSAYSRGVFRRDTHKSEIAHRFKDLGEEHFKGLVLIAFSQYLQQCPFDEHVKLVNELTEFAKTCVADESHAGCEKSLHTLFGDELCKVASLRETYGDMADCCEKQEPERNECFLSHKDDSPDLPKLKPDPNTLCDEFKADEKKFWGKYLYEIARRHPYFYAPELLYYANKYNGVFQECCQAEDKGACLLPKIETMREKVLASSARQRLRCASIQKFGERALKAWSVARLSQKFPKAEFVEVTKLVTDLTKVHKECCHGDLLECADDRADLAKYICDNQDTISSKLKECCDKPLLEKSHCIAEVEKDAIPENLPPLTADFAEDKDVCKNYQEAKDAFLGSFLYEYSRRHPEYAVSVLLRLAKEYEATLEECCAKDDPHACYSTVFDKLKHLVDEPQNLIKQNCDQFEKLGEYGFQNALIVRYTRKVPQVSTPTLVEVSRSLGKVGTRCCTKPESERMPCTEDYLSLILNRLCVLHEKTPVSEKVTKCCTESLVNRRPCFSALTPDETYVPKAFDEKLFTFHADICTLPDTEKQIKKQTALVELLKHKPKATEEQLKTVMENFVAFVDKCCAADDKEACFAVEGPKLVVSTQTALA
Test [2] is described as follows: small-molecule microarray binders of probe aXIP, primary screen, biochemical, NeuroSMM set, 635/667 nm fluorescence (AID 1119).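 Further: probe is the protein aXip251-270 applied at 1 µg/mL to compound-printed slides; binding of probe to printed compounds measured as 667 nm fluorescence plus signal to noise.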 Particulars: higher = more signal, called active from +8 up or from −8 down.
Test [3] is described as follows: small-molecule binders of probe aNOTCH3, primary screen, biochemical, small-molecule microarray, 635/667 nm fluorescence (AID 1120).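 Further: probe is a biotin-tagged antibody raised against NOTCH3 rather than NOTCH3 protein; score merges spot fluorescence near 667 nm with spot signal to noise.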 Particulars: higher = more signal.
Test [4] is described as follows: small-molecule binders of probe aNOTCH2, primary screen, biochemical, small-molecule microarray, 635/667 nm fluorescence (AID 1121).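 Further: score merges feature fluorescence read at 667 nm with its signal to noise.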 Particulars: higher = more signal.
Test [5] addresses Carbonic anhydrase 2 (Homo sapiens) (UniProt P00918). The test is described as follows: CAII small-molecule binders, profiling panel, biochemical, small-molecule microarray, Alexa647-labelled CAII (AID 1122). The note with it: CAII-A647 binding fluorescence, higher = more signal.
The nature of test [6]: COS7 lysate on small-molecule microarray, probe aHis, 635 nm (AID 1123).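 Further: z-score combines 667nm fluorescence intensity with signal-to-noise per printed compound spot.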 The note with it: COS7 cell lysate, fluorescence, higher = more signal.
Test [7] is described as follows: compound binding in COS7 lysate, probe aLAP1, primary screen, cell lysate, small-molecule microarray (AID 1124).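 Further: lysate comes from COS7 cells expressing LAP1 and is applied at 0.3 µg/mL; score merges spot fluorescence near 667 nm with signal-to-noise over triplicate slides.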 The note with it: probe aLAP1, fluorescence, higher = more signal.
In test [8] the test system is Sam68 (KHDRBS1). In words: Sam68 small-molecule binders, primary screen, biochemical, small-molecule microarray, 635 nm fluorescence (AID 1125).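 Further: score merges 667 nm channel intensity with signal to noise over triplicate slides.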 The note with it: small-molecule microarray binding, higher = more signal.
The subject of test [9] is Chordin-like protein 2 (CHRDL2). In words: CHRDL2 small-molecule binders, primary screen, biochemical, small-molecule microarray, 635 nm fluorescence (AID 1126).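 Further: printed compound slides probed with Chrdl2 protein at 4 µg/mL for 1 h at 4 C; score merges 667 nm emission intensity with signal to noise over three replicate slides.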 The note with it: small-molecule microarray binding, fluorescence 635 nm; higher = more signal.
Test [10] addresses Concanavalin-A (Canavalia ensiformis) (UniProt P02866). The test is described as follows: ConA small-molecule binders, primary screen, artefact control for SMM control protein annotation, biochemical, small-molecule microarray, Alexa647 label, 635 nm (AID 1127).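 Further: z combines 667 nm emission intensity with signal-to-noise across three replicate slides.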 The note with it: ConA-A647 binding fluorescence, higher = more signal.
The nature of test [11]: anti-His antibody binders, primary screen, artefact control for SMM control protein annotation, biochemical, small-molecule microarray, 635 nm fluorescence (AID 1128).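 Further: score merges feature fluorescence with signal-to-noise for each printed compound spot.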 Particulars: anti-His Alexa647 antibody binding, higher = more signal.
Test [12] has as its system Human papillomavirus type 1a E7 protein (residues 1-88). The test is described as follows: HPV1a E7 small-molecule binders, primary screen, biochemical, small-molecule microarray, residues 1-88, 635 nm (AID 1129). Particulars: small-molecule microarray binding, fluorescence 635 nm; higher = more signal.
Test [13] deals with Focal adhesion kinase 1 (Homo sapiens) (UniProt Q05397). In words: small-molecule microarray binders of FAK, primary screen, biochemical, 635/667 nm fluorescence, BSA, DTT (AID 1130).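 Further: composite of spot emission at 667 nm and signal to noise over triplicate slides.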 Particulars: PTK2 binding, 635 nm fluorescence, higher = more signal.
Chain of Focal adhesion kinase 1 (Homo sapiens) (Q05397 whole entry, looked up): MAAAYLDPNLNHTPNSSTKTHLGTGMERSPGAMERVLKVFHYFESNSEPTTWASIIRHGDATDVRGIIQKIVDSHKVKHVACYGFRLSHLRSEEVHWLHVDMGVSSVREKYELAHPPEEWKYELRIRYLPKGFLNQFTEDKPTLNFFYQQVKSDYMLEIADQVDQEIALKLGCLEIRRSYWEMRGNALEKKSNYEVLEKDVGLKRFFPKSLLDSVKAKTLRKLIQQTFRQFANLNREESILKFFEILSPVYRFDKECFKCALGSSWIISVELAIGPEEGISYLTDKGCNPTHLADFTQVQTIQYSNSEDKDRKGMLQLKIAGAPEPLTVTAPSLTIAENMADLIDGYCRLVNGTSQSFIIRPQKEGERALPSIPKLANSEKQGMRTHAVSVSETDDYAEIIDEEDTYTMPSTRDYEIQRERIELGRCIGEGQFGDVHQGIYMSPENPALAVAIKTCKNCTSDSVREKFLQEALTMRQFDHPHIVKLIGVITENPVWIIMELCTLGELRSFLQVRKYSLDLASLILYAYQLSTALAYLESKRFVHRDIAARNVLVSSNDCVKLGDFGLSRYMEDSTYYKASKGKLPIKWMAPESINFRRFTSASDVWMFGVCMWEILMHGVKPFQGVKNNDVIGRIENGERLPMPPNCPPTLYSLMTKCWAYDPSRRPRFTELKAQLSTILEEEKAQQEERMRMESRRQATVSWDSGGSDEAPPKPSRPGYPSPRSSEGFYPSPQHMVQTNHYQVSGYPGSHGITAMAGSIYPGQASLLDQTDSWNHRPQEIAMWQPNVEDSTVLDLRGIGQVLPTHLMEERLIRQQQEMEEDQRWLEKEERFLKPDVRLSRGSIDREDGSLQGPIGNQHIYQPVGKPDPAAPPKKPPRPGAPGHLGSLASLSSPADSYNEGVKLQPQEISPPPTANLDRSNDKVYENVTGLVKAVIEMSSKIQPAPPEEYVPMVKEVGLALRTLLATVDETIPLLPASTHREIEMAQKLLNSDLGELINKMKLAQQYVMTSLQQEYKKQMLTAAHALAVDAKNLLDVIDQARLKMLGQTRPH
Test [14] has as its system Fibrinogen (Alexa647-labelled). The test is described as follows: fibrinogen binders on compound microarrays, profiling panel, artefact control for SMM control-protein annotation, biochemical, small-molecule microarray, 635/667 nm fluorescence (AID 1131).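 Further: z-score merges 667 nm fluorescence with per-spot signal-to-noise over triplicate slides.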 The note with it: fibrinogen-A647 binding fluorescence, higher = more signal.
Test [15] concerns the target Follistatin (Homo sapiens) (UniProt P19883). The test is described as follows: follistatin binders on small-molecule microarrays, primary screen, biochemical, small-molecule microarray, 635/667 nm fluorescence (AID 1132). Particulars: FST binding, 635 nm fluorescence, higher = more signal.
Test [16] addresses Fibroblast growth factor 2 (Homo sapiens) (UniProt P09038). The test is described as follows: FGF2 binders on small-molecule microarrays, primary screen, biochemical, small-molecule microarray, 635/667 nm fluorescence (AID 1133). Particulars: small-molecule microarray binding, FGF2, fluorescence 635/667; higher = more signal.
Test [17] is described as follows: mitochondrial membrane potential change in A549 cells, profiling panel, cell-based, JC-1 fluorescence, basal, 24 h, 100 nL (AID 1138).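 Further: A549 lung adenocarcinoma cells under basal conditions with no added stimulus; test concentration not given here.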 The note with it: higher = more signal.
Test [18] relates to Lefty1. In words: Lefty1 binders on small-molecule microarrays, primary screen, biochemical, small-molecule microarray, 635/667 nm fluorescence (AID 1139). The note with it: small-molecule microarray binding, fluorescence 635/667; higher = more signal.
The test system of test [19] is wheat germ agglutinin (Triticum aestivum), Alexa647-labelled. In words: wheat germ agglutinin binders on compound microarrays, profiling panel, artefact control for SMM control-protein annotation, biochemical, small-molecule microarray, 635/667 nm fluorescence (AID 1140).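 Further: score merges 667 nm feature emission with signal to noise over triplicate slides.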 The note with it: WGA-A647 binding, 635 nm fluorescence, higher = more signal.
The target of test [20] is Luciferin 4-monooxygenase (Photinus pyralis) (UniProt P08659). The test is described as follows: firefly luciferase enzyme inhibitors, primary screen, biochemical, luminescence, purified enzyme, 2006 set (AID 1141).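 Further: cell-free assay with purified firefly luciferase at 100 ng per well in PBS; test concentration not given here.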 The note with it: SteadyGlo luminescence, 30 min, higher = more signal, called active from +8 up or from −8 down.
Chain of Luciferin 4-monooxygenase (Photinus pyralis) (P08659 whole entry, looked up): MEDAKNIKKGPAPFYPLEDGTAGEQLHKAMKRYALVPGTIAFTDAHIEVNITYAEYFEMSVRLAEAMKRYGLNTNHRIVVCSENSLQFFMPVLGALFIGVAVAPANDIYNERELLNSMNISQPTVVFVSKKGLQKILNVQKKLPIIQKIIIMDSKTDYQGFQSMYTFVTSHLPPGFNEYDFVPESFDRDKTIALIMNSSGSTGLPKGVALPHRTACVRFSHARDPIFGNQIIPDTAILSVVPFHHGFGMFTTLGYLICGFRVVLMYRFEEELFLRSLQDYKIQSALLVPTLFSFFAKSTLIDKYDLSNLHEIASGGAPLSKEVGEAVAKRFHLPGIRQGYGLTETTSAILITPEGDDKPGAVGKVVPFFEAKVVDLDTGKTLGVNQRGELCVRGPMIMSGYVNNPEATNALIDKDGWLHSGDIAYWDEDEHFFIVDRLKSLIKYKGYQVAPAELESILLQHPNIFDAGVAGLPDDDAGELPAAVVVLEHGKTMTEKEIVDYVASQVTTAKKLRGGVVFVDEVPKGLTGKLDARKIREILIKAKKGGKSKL

Chain of Concanavalin-A (Canavalia ensiformis) (P02866 whole entry, looked up): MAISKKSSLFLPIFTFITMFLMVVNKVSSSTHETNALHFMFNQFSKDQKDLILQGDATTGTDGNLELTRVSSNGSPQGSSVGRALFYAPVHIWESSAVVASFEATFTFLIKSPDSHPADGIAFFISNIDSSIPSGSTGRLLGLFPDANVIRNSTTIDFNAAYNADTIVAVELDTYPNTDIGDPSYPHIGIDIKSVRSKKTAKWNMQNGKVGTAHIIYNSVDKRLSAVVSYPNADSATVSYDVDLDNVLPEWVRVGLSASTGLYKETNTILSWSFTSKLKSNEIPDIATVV
Chain of Fibroblast growth factor 2 (Homo sapiens) (P09038 whole entry, looked up): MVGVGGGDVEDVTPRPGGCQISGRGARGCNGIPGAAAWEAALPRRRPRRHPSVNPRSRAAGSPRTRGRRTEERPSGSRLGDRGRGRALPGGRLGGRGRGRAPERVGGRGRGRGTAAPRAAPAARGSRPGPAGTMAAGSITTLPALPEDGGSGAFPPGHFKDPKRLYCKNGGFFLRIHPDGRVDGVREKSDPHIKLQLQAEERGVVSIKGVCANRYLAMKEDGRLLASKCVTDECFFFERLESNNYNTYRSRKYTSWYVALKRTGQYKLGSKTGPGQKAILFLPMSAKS
Chain of Follistatin (Homo sapiens) (P19883 whole entry, looked up): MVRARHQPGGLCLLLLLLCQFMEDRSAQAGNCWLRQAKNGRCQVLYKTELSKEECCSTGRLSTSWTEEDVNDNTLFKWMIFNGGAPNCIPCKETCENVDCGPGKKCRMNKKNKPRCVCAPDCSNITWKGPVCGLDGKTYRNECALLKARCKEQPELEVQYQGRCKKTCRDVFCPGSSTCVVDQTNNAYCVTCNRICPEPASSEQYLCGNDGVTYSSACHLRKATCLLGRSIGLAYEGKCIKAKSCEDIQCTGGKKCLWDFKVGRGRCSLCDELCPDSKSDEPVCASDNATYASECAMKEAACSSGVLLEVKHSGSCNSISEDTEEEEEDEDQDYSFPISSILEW

Consider `O=C1[C@H]2[C@H]3[C@H](O)[C@H](O)CC(=NO[C@@H]4O[C@H](CO)[C@@H](O)[C@H](O)[C@H]4O)[C@H]3CC[C@H]2C(=O)N1C1CCCCC1`, for which the composite z-score in [1] was 0.785; in [3] it was 0.11; in test [4], -0.112; in [5], 0.124; in test [6], 0.197; in test [7] it was 0.3. For the same compound, the composite z-score in test [8] was 1.3; in [9], -0.298; in test [10], -0.316; in test [11] it was 0.648; in [12], 1.16; in [13], 0.84. Also, the composite z-score in test [14] is 0.402; in [15], -0.384; in test [16] it was -0.0148; in test [18] it was 0.625; in test [19], 0.183. For the same compound, the composite Z-score in test [2] is -0.0164 (inactive). Further, the z-score was -0.0288 in test [17] and 0.23 (inactive) in test [20].

For the compound `CCOC(=O)[C@H](Cc1ccccc1)NC(=O)CCC1CC(OC(=O)NCCc2ccc(F)cc2)CC2(CCCC(COC(=O)NCC(c3ccccc3)c3ccccc3)O2)O1` (stereo not given in full), the composite z-score in [1] is 0.641; in [3], -0.0893; in [4], -0.037; in test [5] it was 0.16; in [6], 1.04; in [7], 0.0435. Besides, the composite z-score worked out at 1.32 in [8]; 0.227 in [9]; 0.992 in test [10]; 0.999 in test [11]; 0.517 in test [12]; 0.111 in test [13]. Moreover, the composite z-score in [14] turned out to be 0.7; in test [15] it was 0.831; in test [16], 0.563; in test [18] it was 0.68; in [19] it was 0.554. In addition, the composite Z-score in [2] was 0.066 (inactive). For the same compound, the z-score was 0.597 in test [17] and 0.715 (inactive) in test [20].

Consider `COc1ccc(COC(=O)NN=C2C[C@@H](O)[C@@H](O)[C@@H]3[C@@H]4C(=O)N(c5ccc(F)cc5F)C(=O)[C@@H]4CC[C@@H]23)cc1`, for which the composite z-score in test [1] was 0.688; in test [3], 0.112; in test [4] it was -0.14; in test [5] it was -0.416; in [6] it was -0.413; in [7] it was -0.2. The composite z-score in test [8] is -0.356; in test [9], -0.0448; in test [10], 0.454; in test [11] it was 0.257; in test [12], -0.769; in [13], 0.0141. Further, the composite z-score in test [14] is 0.794; in [15], -0.409; in test [16], -0.0007; in test [18] it was -0.291; in test [19] it was 0.744. The composite Z-score in test [2] is -0.0662 (inactive). For the same compound, the z-score in test [17] was -0.604; in [20], 0.506 (inactive).

Take `COc1ccc(O[C@H]2C=C[C@@H](c3ccccc3)O[C@@H]2COC(=O)CCC(C)=NOCC[C@@H]2C=C[C@H](OC(C)=O)[C@@H](COC(C)=O)O2)cc1`: the composite z-score in test [1] is -0.598; in [3], 0.297; in [4], -0.0028; in [5], 0.654; in test [6], 0.938; in [7], 0.203. The composite z-score in test [8] is -0.23; in test [9] it was -0.0022; in [10] it was -0.997; in test [11], 0.545; in test [12], -0.129; in test [13], 0.151. Besides, the composite z-score in [14] was determined as 0.351; in test [15], 0.612; in test [16], 0.168; in test [18], 0.342; in [19], 0.193. Moreover, the composite Z-score in test [2] is 0.806 (inactive). In addition, the z-score in [17] is 0.213; in test [20], 1.03 (inactive).

Regarding `CCCCCCc1nc(CCCc2cc3c(c(CCCCCC)n2)[Si](C(C)C)(C(C)C)O[C@H]3c2ccccc2)cc2c1[Si](C(C)C)(C(C)C)O[C@H]2c1ccccc1`, the composite z-score was -0.27 in test [1]; -0.0284 in [3]; -0.14 in test [4]; -0.156 in [5]; -0.0088 in test [6]; -0.0919 in test [7]. In addition, the composite z-score is -0.14 in test [8]; -0.0538 in test [9]; 0.314 in test [10]; -0.246 in test [11]; -0.526 in test [12]; -0.43 in test [13]. Besides, the composite z-score in [14] was -1.19; in test [15], 0.385; in [16], -0.0811; in test [18] it was 0.778; in test [19], -0.0778. In [2], the composite Z-score is 0.248 (inactive). In addition, the values for the z-score in test [17] and in test [20] were 0.669 and 0.733 (inactive), respectively.
